Reference: PubChem BioAssay

molecular target: 6-phosphogluconate dehydrogenase, decarboxylating (Homo sapiens) (UniProt P52209); assay: inhibition of human phosphogluconate dehydrogenase – biochemical, recombinant enzyme, NADPH absorbance, primary screen (AID 1159550); conditions: recombinant 6PGD, NADPH absorbance 341 nm; at 10 µM; stronger effect = higher value
Sequence (P52209 whole entry, looked up): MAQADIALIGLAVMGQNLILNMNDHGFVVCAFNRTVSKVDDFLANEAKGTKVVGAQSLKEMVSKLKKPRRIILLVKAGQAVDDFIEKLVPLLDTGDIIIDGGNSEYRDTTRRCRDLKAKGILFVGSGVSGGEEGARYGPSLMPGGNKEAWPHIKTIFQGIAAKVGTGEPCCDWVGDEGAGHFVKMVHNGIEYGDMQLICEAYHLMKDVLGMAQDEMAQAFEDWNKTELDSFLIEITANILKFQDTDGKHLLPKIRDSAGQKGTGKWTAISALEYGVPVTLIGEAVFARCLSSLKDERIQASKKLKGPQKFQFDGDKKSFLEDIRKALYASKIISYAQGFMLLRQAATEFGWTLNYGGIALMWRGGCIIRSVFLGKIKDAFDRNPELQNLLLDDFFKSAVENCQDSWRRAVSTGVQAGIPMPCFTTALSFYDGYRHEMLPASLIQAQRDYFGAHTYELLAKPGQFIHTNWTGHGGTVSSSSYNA

inhibition, inactive:
CC(=O)Oc1cc2c(c(C)c1OC(C)=O)CC=C1[C@@]2(C)CC[C@@]2(C)[C@@H]3C[C@](C)(C(=O)O)CC[C@]3(C)CC[C@]12C 0.972%
COc1ccc(-c2c(O)c3c(OC)c4c(cc3oc2=O)OC(C)(C)CC4)cc1 1.85%
Oc1cc(O)c2c(c1)O[C@H](c1cc(O)c(O)c(O)c1)[C@H](O)[C@H]2c1c(O)cc(O)c2c1O[C@H](c1cc(O)c(O)c(O)c1)[C@H](O)[C@H]2c1c(O)cc(O)c2c1O[C@H](c1cc(O)c(O)c(O)c1)[C@H](O)C2 11.5%
C=CCCCCCCCCCCC[C@@H](O)C[C@@H](O)CO -7.76%
C1CCN2CC3CC(CN4CCCCC34)C2C1 (centres undefined) 12.3%
C[C@H]1[C@@H](O)O[C@@H]2OC3(C)CC[C@H]4[C@H](C)CC[C@@H]1[C@@]24OO3 -22.8%
C[C@]12CC[C@@H]3c4ccc(OC(=O)CCC(=O)O)cc4CC[C@H]3[C@@H]1CCC2=O 5.64%
CC(=O)OC1CCC2(C)C(CCC3(C)C2CC=C2C4CC(C)(C)CCC4(C)CCC23C)C1(C)C (centres undefined) 3.75%
CC(=O)OC1CC[C@@]2(C)C(CC[C@H]3[C@@H]4CC=C(C(C)=O)[C@@]4(C)C(=O)C[C@@H]32)C1 (some centres undefined) 4.79%
CCCCCCCCCCCCC(C(=O)O)C(C)C(=O)O (centres undefined) -10.3%
COc1ccc(-c2coc3cc(O)ccc3c2=O)c(OC)c1O 1.46%
CC(=O)OC1CCC2(C)C(CCC3C2CC(=O)C2(C)C3CC3OC4(CCC(C)CO4)C(C)C32)C1 (centres undefined) 5.72%
CC(=O)NC(Cc1c[nH]c2ccccc12)C(N)=O (centres undefined) -11.6%
CC(=O)OC1CCC2(C)C(CCC3C2CCC2(C)C3CC3OC4(CCC(C)CO4)C(C)C32)C1 (centres undefined) 4.61%
OC[C@@H](O)C(O)[C@H](O)CO -0.48%
CC(=O)OC(C)(CCC=C(C)C)C1CC=C(C)CC1 (centres undefined) 0.603%
CC(=O)O[C@H](CC(=O)[O-])C[N+](C)(C)C -15.2%
CC(C)CC(NC(=O)C1CCCN1C(=O)C(N)C(C)C)C(=O)O (centres undefined) 14%
C[C@H](C[C@@H](O)[C@@H]1OC1(C)C)[C@@H]1CC[C@]2(C)C3=CC[C@H]4C(C)(C)C(=O)CC[C@]4(C)[C@H]3CC[C@@]12C -0.309%
CC(C)CCCCCOC(=O)COc1ccc(Cl)cc1Cl -8.81%
CN[C@H]1[C@@H](O[C@@H]2[C@@H](O[C@H]3[C@H](O)[C@@H](O)[C@H](N=C(N)N)[C@@H](O)[C@@H]3N=C(N)N)O[C@H](C)[C@@]2(O)C=O)O[C@H](CO)[C@@H](O)[C@@H]1O 6.7%
C=C1C(=O)OC2C[C@]3(C)[C@H](C(C)=CC[C@@H]3O)[C@@H](O)C12 (some centres undefined) 18.1%
CC(=O)Oc1cc2c(c(C)c1OC(C)=O)CC1OC13[C@@]2(C)CC[C@@]1(C)C2C[C@](C)(C(=O)O)CC[C@]2(C)CC[C@]31C (some centres undefined) 2.26%
CCOC(=O)C(=O)C1(C(=O)OCC)Oc2cc(OC)cc(OC)c2C(=O)C1c1ccccc1 (centres undefined) 14.2%
CC(=O)Oc1ccc2c(c1)CCC1C2CCC2(C)C(OC(C)=O)CCC12 (centres undefined) 3.64%
CC1(C)CC2C1CC[C@]1(CBr)CCC3C(CC(=O)O)C(=O)O[C@@]32C1 (some centres undefined) 14.7%
CC(=O)[C@H]1CC[C@H]2[C@@H]3CC(=O)C4=CC(=O)CC[C@]4(C)[C@H]3CC[C@]12C -2.73%
CC[C@H]1OC(=O)[C@H](C)[C@@H](O[C@H]2C[C@@](C)(OC)[C@@H](O)[C@H](C)O2)[C@H](C)[C@@H](O[C@@H]2O[C@H](C)C[C@H](N(C)C)[C@H]2O)[C@](C)(O)C[C@@H](C)[C@@H]2NC(COCCOC)O[C@H]([C@H]2C)[C@]1(C)O (some centres undefined) 5.47%
O=C/C=C/c1ccc(O)cc1 1.58%
CCC1(C2OC(C3OC(O)(CO)C(C)CC3C)CC2C)CCC(C2(C)CCC3(CC(O)C(C)C(C(C)C(OC)C(C)C(=O)O)O3)O2)O1 (centres undefined) 3.18%
COC1=CC(=O)C(O)=C/C1=C/C=C/c1ccccc1 4.47%
COc1ccc2c(c1)[C@@]1(C)CC[C@@H](O)C[C@@H]1CC2 13.3%
CCC(=O)OCC(=O)[C@@]1(OC(=O)CC)[C@@H](C)CC2C3CCC4=CC(=O)C=C[C@]4(C)[C@@]3(F)C(O)C[C@@]21C (some centres undefined) -9.91%
C=CCCCCCCCCCCC/C=C/C(O)COC(C)=O (centres undefined) -11.7%
CC(C)C[C@H](NC(=O)OCC1c2ccccc2-c2ccccc21)C(=O)O 2.94%
CC1(C)C(=O)C2OC2C2(C)C1CC(=O)C1(C)C2CCC2(C)C(c3ccoc3)OC(=O)C3OC321 (centres undefined) 2.22%
COc1c(Cl)ccc(Cl)c1C(=O)O 7.71%
CC(=O)O[C@H]1C[C@@H](O)C(C)(C)[C@@H]2C[C@@H](OC(C)=O)[C@]3(C)[C@H](CC[C@@]4(C)[C@@H](c5ccoc5)OC(=O)[C@H]5O[C@@]534)[C@@]12C 1.48%
COc1c(Cl)c(C)c2c(c1Cl)OC(=O)c1c(C)c(Cl)c(OC)c(Cl)c1O2 -8.06%
